Inconclusive results are not listed. Unmarked numbers belong to inactive results. Activity calls are given as the source filed them. Calls follow the shape of the dose curve; as a rule, active = well fitted cell-killing curve with a large enough effect in the repeat runs; inconclusive = weak or mixed curves, or effect the other way; inactive = flat fitted curve, though single readings scatter.
test: qHTS assay to identify small molecule agonists of the sonic hedgehog signaling (Shh) pathway - cell viability counter screen (AID 1259366); details: NIH/3T3 Gli1-Luc viability, CellTiter-Fluor, 24 h; series mostly up to 92.4 µM; viability change, negative = cytotoxic: at the top concentration; also: nearly all actives have a fitted effect of over 50% in size
Excerpt: National Center for Advancing Translational Sciences [NCATS]
NIH Chemical Genomics Center [NCGC]
U.S. Environmental Protection Agency [EPA]
National Institutes of Environmental Health Sciences [NIEHS]
National Toxicology Program [NTP]
U.S. Food and Drug Administration [FDA]
The sonic hedgehog (Shh) pathway is essential for normal embryonic development. Dysregulation of the Shh pathway can cause severe developmental defects in organs. Therefore chemicals that interfere with the pathway are potential developmental toxicants. A cell line designated 3T3Gli1-Luc (DMB/OARSA/CFSAN/FDA, Laurel, MD), a NIH/3T3 derived clone containing stably integrated Gli1-Luc reporter is used to detect chemical interference of the Shh pathway, by changes in the expression of the firefly Luc gene under the control of the Gli1 transcriptional response element. This cell line was used to screen Tox21 libraries for identifying and prioritizing the potential developmental toxicants that interfere Shh pathway. The cytotoxicity of the compounds was tested in parallel by measuring the cell viability using CellTiter-Fluor assay system (Promega, Madison, WI) in the same wells.
Tox21 Assay Protocol Summary:
3T3 Gli1-Luc cells were dispensed at 2,000 per well in 5uL of culture medium into white solid bottom 1536-well plates (Greiner Bio-One, Monroe, NC) using a Multidrop Combi (Thermo Scientific, Waltham, MA) dispenser. The assay plates were incubated at 37 C and 5% CO2 for 4hr, and then 23nL of compounds dissolved in DMSO and positive control were transferred using a Pintool station (Wako, San Diego, CA). The assay plates were incubated at 37C and 5% CO2 for 24hr. For viability read, after 23hr of compound treatment, 1uL of CellTiter-Fluor reagent (Promega Corporation, Madison, WI) was added to each well of the assay plates using Flying Reagent Dispenser (FRD, Aurora Discovery, San Diego, CA) and incubated the assay plates at 37C for 1hr. The fluorescence signal was quantified using a ViewLux plate reader (Perkin Elmer, Shelton, CT).
% is scaled to controls: 0 for no effect and ±100 for the full control effect; potency is read from the fitted curve at half-maximal effect.

Row | Structure (SMILES) | viability change, negative = cytotoxic | Potency
1 | OCc1c2ccccc2cc2ccccc12 | -3.73% | –
2 | CCCOc1ccc2c(c1)CC[C@@H]1[C@@H]2CC[C@]2(C)C(OC)CC[C@@H]12 (stereo not given in full) | 1.32% [at 42.5 µM] | –
3 | CC(C)C(=O)OC/C=C/c1ccccc1 | 3.02% | –
4 | CCCCNc1ccc(C(=O)OCCN(CC)CC)cc1 | -5.89% [at 42.5 µM] | –
5 | O=[N+]([O-])c1nccn1CO[C@@H](CO)[C@H](O)CO | 3.1% [at 42.5 µM] | –
6 | CN(C)C(=O)NC1(c2ccccc2)CCN(CCC[C@]2(c3ccc(Cl)c(Cl)c3)CCCN(C(=O)c3ccccc3)C2)CC1 | – | 13 µM (active)
7 | CCCS(=O)c1ccc2nc(NC(=O)OC)[nH]c2c1 (stereo not given) | 1.04% [at 42.5 µM] | –
8 | O=S(=O)(O)C(F)(F)F | -0.865% | –
9 | CCN(O)CC | – | 30 µM (active)
10 | CCOC(=O)c1ccccc1O | -0.334% [at 42.5 µM] | –
11 | Cc1onc(-c2ccccc2)c1C(=O)Cl | 3.42% [at 42.5 µM] | –
12 | OCCN(CCO)CCN(CCO)CCO | 1.9% | –
13 | Cc1ccccc1C(=O)Nc1ccc(C(=O)N2CCCC(O)c3cc(Cl)ccc32)c(C)c1 (stereo not given) | -20.4% [at 42.5 µM] | –
14 | CC(=O)N(CC(O)CN(C(C)=O)c1c(I)c(C(=O)NCC(O)CO)c(I)c(C(=O)NCC(O)CO)c1I)c1c(I)c(C(=O)NCC(O)CO)c(I)c(C(=O)NCC(O)CO)c1I (stereo not given) | -5.82% [at 42.5 µM] | –
15 | CO[C@@]1(NC(=O)CSCC#N)C(=O)N2C(C(=O)O)=C(CSc3nnnn3C)CS[C@@H]21 | 4.68% [at 42.5 µM] | –
16 | CCc1cc(Cl)c(OC)c(C(=O)NC[C@@H]2CCCN2CC)c1O | -0.502% [at 42.5 µM] | –
17 | COc1ccccc1OCC(O)COC(N)=O (stereo not given) | 3.73% [at 42.5 µM] | –
18 | NC(=O)NS(=O)(=O)c1ccc(Cl)cc1 | 1.54% [at 42.5 µM] | –
19 | CCc1nnc(NS(=O)(=O)c2ccc(N)cc2)s1 | 0.418% [at 42.5 µM] | –
20 | CCN(CC)CC1CCCCN1CC(=O)N1c2ccccc2C(=O)Nc2cccnc21 (stereo not given) | -7.5% [at 42.5 µM] | –

Row | Structure (SMILES) | viability change, negative = cytotoxic | Potency
21 | CCCCCCCOC(=O)CCC | -5.52% | –
22 | CCC(=O)Nc1ccc(O)cc1 | -4.19% [at 42.5 µM] | –
23 | CCOc1ccc(NC(N)=O)cc1 | 5.13% | –
24 | C=CCc1cc(OC)c(O)c(C(=O)NCCO)c1 | -7.62% [at 42.5 µM] | –
25 | NC1=NCC2c3ccccc3Cc3ccccc3N12 (stereo not given) | 11.1% [at 42.5 µM] | –
26 | Cc1ccc([N+](=O)[O-])cc1Cl | 0.739% | –
27 | CC(=O)N[C@@H](CC(C)C)C(=O)O | -1.59% [at 42.5 µM] | –
28 | Nc1ccc2ccccc2c1S(=O)(=O)O | 0.234% | –
29 | Oc1ccccc1C=NCc1ccccc1 | 6.74% [at 42.5 µM] | –
30 | CCCCNc1cc(C(=O)O)cc(S(N)(=O)=O)c1Oc1ccccc1 | 3.24% [at 42.5 µM] | –
31 | CC1=CC(=O)CC(C)(C)C1=O | -10.3% | –
32 | NNS(=O)(=O)c1ccc(Oc2ccc(S(=O)(=O)NN)cc2)cc1 | -0.29% | –
33 | CN1C(=O)CC(c2ccccc2)C1=O (stereo not given) | -1.09% [at 42.5 µM] | –
34 | CN1CCN(C2=Nc3cc(F)ccc3Cc3ccccc32)CC1 | -19.4% [at 42.5 µM] | –
35 | CC1=C(O)C(=O)OC1C (stereo not given) | 2.48% | –
36 | CN1CCN(c2c(F)cc3c(=O)c(C(=O)O)cn(CCF)c3c2F)CC1 | -3.25% [at 42.5 µM] | –
37 | COC(=O)/C=C(/C)N | 5.95% [at 42.5 µM] | –
38 | CS(=O)(=O)c1ccc([C@@H](O)[C@@H](CF)NC(=O)C(Cl)Cl)cc1 | 1.71% [at 42.5 µM] | –
39 | CC(CNC1CCCCC1)OC(=O)c1ccccc1 (stereo not given) | -0.352% [at 42.5 µM] | –
40 | COC(C)CCO (stereo not given) | 5.02% | –

From PubChem BioAssay (Tox21)
